Screening data: PubChem BioAssay, National Center for Advancing Translational Sciences (NCATS)
Vif-A3F inh: qHTS for Inhibitors of Vif-A3F Interactions: qHTS; AID 602313, 2012; actives 0.2% (n = 390,000); Potency, µM (top dose mostly 46.1 µM); HeLa A3F-eYFP + Vif (tagged APOBEC3F with the HIV-1 protein that degrades it), YFP fluorescence increase; further: nearly all actives have a fitted effect of over 65% in size
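HeLa cells stably expressing Vif plus C-terminally eYFP-tagged A3F were seeded, incubated overnight at 37 deg C, dosed with compound, incubated overnight again at 37 deg C. Yellow fluorescence (Ex 488/Em 500-530) reported blocked Vif-mediated A3F-eYFP degradation.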
SW480 rereplic: A quantitative high throughput screen for small molecules that induce DNA re-replication in SW480 colon adenocarcinoma cells | SW480 DNA re-replication, Hoechst DNA content imaging, 48 h | Potency, µM (top dose mostly 46.1 µM), hits mostly activators | actives 1.8% (n = 340,000); further: nearly all actives have a fitted effect of over 55% in size
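Readout is total intensity of Hoechst-stained nuclei, excited at 405 nm and collected at 500-530 nm. Compound treatment lasted 48 hr at 37 C in 5% CO2 before staining.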
IL-1B inflam inh: qHTS for Inhibitors of Inflammasome Signaling: IL-1-beta AlphaLISA Primary Screen. THP-1 LPS/ATP IL-1B secretion, AlphaLISA, 16 h; stronger effect = lower value. activity change, % at 57.5 µM. actives 4.7% (n = 360,000); in the data active means activity change below about -50%; inconclusive means mostly about -30% to -49%
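Secreted IL-1B measured by AlphaLISA bead assay after 16 h compound exposure of THP-1 cells; compounds (final up to 57.5 uM) added 1 h before LPS (250 ng/mL) and ATP (1.25 mM) stimulation; lower signal means less secretion.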
Vif-APOBEC3G blk: qHTS for Inhibitors of Vif-A3G Interactions: qHTS | DNA dC->dU-editing enzyme APOBEC-3G (Homo sapiens), Q9HC16 | HeLa A3G-eYFP + Vif (tagged APOBEC3G with the HIV-1 protein that degrades it), YFP fluorescence, overnight | Potency, µM (highest dose often 46.1 µM), actives largely listed as inhibitors | actives 0.076% (n = 410,000) | AID 602310, 2012; further: nearly all actives have a fitted effect of over 60% in size
Target sequence (Q9HC16 whole entry, looked up): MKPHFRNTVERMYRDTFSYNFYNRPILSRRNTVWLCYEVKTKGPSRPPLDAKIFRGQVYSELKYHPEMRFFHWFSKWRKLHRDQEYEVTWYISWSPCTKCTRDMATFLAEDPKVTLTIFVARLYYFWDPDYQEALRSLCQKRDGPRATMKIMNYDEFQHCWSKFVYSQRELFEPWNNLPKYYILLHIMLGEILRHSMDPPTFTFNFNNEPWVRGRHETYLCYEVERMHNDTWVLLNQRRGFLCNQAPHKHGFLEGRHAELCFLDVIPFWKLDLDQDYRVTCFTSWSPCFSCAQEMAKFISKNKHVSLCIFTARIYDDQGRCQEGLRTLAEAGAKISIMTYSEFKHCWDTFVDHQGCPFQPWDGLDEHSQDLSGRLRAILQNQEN
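HeLa cells stably expressing Vif and C-terminally eYFP-tagged A3G, seeded overnight at 37 deg C, then exposed to compound by pintool overnight at 37 deg C. Rise in yellow fluorescence (Ex 488/Em 500-530, Acumen) marks blocked Vif-driven A3G degradation.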
MCF10A rerep: A quantitative high throughput screen for small molecules that induce DNA re-replication in MCF 10a normal breast cells | MCF 10A DNA re-replication, Hoechst nuclear intensity, 48 h | Potency, µM (titrated, usually from 46.1 µM), usual class: activators | actives 2.9% (n = 350,000); further: nearly all actives have a fitted effect of over 50% in size
Giardia killer: Small Molecules that selectively kill Giardia lamblia: qHTS; Giardia lamblia trophozoite viability; activity change, % at 7.66 µM, hits read low; actives 0.15% (n = 340,000); AID 540267, 2011; in the data active means activity change below about -80%; inconclusive means between about -30% and that limit;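 further: parasites exposed to compound for two days anaerobically before the ATP read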
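Luminescent ATP signal served as the viability read-out, measured 15-30 min after adding ATP detection reagent to trophozoites that had been incubated with compounds for 48 hrs at 37 deg C anaerobically at 100 cells/well.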
Hits are given with their value; - = inactive; ? = inconclusive; . = no result given; ! = a repeat was not active; [ ] = remark or other dose. This is a sample that favours compounds with a hit; in the whole collection about 6.9% have one here. Unless noted, the call rests on the fitted dose curve; in most records, active means well fitted curve in the direction sought with a large enough effect; inconclusive means small, poorly fitted or top-dose-only effect, or another doubt; inactive means no such curve, though single readings can be large; an effect the other way counts as inactive or inconclusive.

SMILES	Vif-A3F inh	SW480 rereplic	IL-1B inflam inh	Vif-APOBEC3G blk	MCF10A rerep	Giardia killer
CCOc1ccc(NC(=O)CSc2oc(-c3ccc(F)cc3)nc2S(=O)(=O)c2ccc(C)cc2)cc1	-	.	.	-	.	.
COCCNC(=O)/C(C#N)=C/c1ccc(O)cc1	-	-	-	-	-	-
CCCCN(CC)CCNC(=S)Nc1ccc2nc(N3CCN(C)CC3)cc(C)c2c1	?	?	-54.6	-	-	-
Cc1ccc(CN2CCN(C(=O)CCC(=O)Nc3nnc(C(C)C)s3)CC2)c(C)c1	-	-	-86	-	-	-
O=C(COC(=O)c1c2c(nc3ccccc13)/C(=C/c1cccc([N+](=O)[O-])c1)CCC2)NC1CCS(=O)(=O)C1 (configuration not stated)	-	.	-	-	?	-
COc1ccc(NC(=O)C2CCN(S(=O)(=O)c3c(C)noc3/C=C/c3cccs3)CC2)cc1Cl	-	.	.	-	.	-
CCOC(=O)c1c(C)n(C)c2ccc(OCC(O)CNCCc3ccccc3)cc12 (configuration not stated)	-	-	-60	-	-	-
Nc1c(C(=O)Nc2ccccc2F)sc2nc(-c3ccco3)ccc12	22.4µM	?	-	?	-	-
O=C(Cn1cc(SCc2ccc(F)cc2)c2ccccc21)N1CCCC1	-	.	.	-	.	.
O=C(Nc1cccc(Nc2ccccc2)c1)c1cnn2c1NC(=C1CC1)C=C2C(F)F	.	.	.	-	.	.
COc1cc(NC(=O)C2CCN(c3nc4ccccc4nc3C(F)(F)F)CC2)cc(OC)c1	-	.	.	-	.	.
COc1ccc(CNC(=O)C2CC(c3cc(C(F)(F)F)cc(C(F)(F)F)c3)=NO2)cc1 (configuration not stated)	-	-	-	?	6.5µM	-
COc1cccc(CNCCSc2nnnn2C)c1OCc1ccc(Cl)cc1	-	.	.	-	.	.
Cc1ccc(-n2nc(C)c(NC(=O)CCl)c2C)cc1	-	?	-88.8	-	?	-
Cc1ccc(Nc2nc(OC(C(F)(F)F)C(F)(F)F)nc(N3CCOCC3)n2)cc1	-	-	-80	-	?	-
c1ccc(-c2cn3c4c(sc3n2)CCCC4)cc1	-	?	-	-	21µM!	?
COc1ccc(/C=C/c2cc(C(=O)O)c3ccccc3n2)cc1	-	?	-	-	-	-93
CCCCN(C)CCNC(=O)c1cc2c(-c3cccc(OC)c3)nn(C)c2s1	-	?	-87	-	?	-
O=C(Cn1cc(SCc2c(F)cccc2Cl)c2ccccc21)N1CCCCCC1	-	.	.	-	.	.
O=C(C[n+]1ccccc1Cl)c1ccc(Br)cc1	.	.	.	-	.	.
Cc1ccccc1NC(=O)c1cc2c(-c3ccccc3)nn(-c3ccccc3)c2s1	-	.	.	-	.	.
CC(C)(CC(=O)N1CCN(c2ccc(Cl)cc2)CC1)CC1=NS(=O)(=O)c2ccccc2N1	-	-	-50.9	-	-	-
COc1ccc2[nH]c3c(C)c4ccncc4c(C)c3c2c1	?	-	-100	-	-	-
CC(C)(C)N1C(=O)c2ccc(C(=O)NCc3ccco3)cc2C1=O	-	-	-57.6	-	-	-
O=C(NCC1CC1)c1cc2c(c(-c3cccc(-c4ccccc4F)c3)n1)[C@H](CCO)N(C(=O)CC1CC1)C2	.	.	-	.	.	.
SMILES	Vif-A3F inh	SW480 rereplic	IL-1B inflam inh	Vif-APOBEC3G blk	MCF10A rerep	Giardia killer
CCOc1ccc(NC(=S)NCCCn2ccnc2)cc1	-	-	-	-	-	-
COc1ccc(-c2nn(C)c3sc(C(=O)N4CCN(c5cccc(C)c5C)CC4)cc23)cc1OC	-	.	.	-	.	.
CCOC(=O)Cn1nnc(-c2ccc(S(C)(=O)=O)cc2)n1	-	-	-60	-	-	-
FC(F)(F)Oc1ccc(Nc2nc(N3CCOCC3)nc(N3CCOCC3)n2)cc1	-	21µM	-	-	?	-
CCc1n[nH]c(=S)n1/N=C/c1ccc(-c2ccc(Br)cc2)o1	-	-	-	-	18µM	-
CCOc1ccc2nc(SCC(=O)NNC(=O)c3ccco3)c(C)cc2c1	-	-	-	-	-	-
CCOc1ccc(CNC(=O)CN2C(=O)C3CCCCN3c3ccc(C(=O)N4CCCC4)cc32)cc1 (configuration not stated)	-	.	.	-	.	.
CN(C)/C=N/c1c(C#N)cnn1-c1ccc(C(F)(F)F)cn1	-	-	-	-	14.6µM	-
CCCn1c(=N)c(C(=O)NC2CCCC2)cc2c(=O)n3cc(C)ccc3nc21	-	.	.	-	.	.
O=C1NC(c2ccccn2)Nc2sc3c(c21)CCC3 (configuration not stated)	-	-	-	-	16µM	-
Cc1ccc(S(=O)(=O)Nc2ccc(O)c(Sc3ncn[nH]3)c2)cc1	-	-	-	-	-	-
CN(C)CCNc1nc(-c2ccco2)c2c(c1C#N)CC(C)(C)OC2	-	-	-	-	-	-
CCC(=O)N1CCN(c2ccc(NC(=O)c3ccc([N+](=O)[O-])o3)cc2Cl)CC1	-	-	-107.0	-	?	-92.2
CCCCCOc1ccccc1CN1C(=O)C(=O)c2cc(C)ccc21	-	.	.	-	.	.
O=C(CN1C2=NCCN2c2ccccc21)c1ccc(Br)cc1	-	-	-	-	-	-
NC(C(=O)O)c1nn[nH]n1 (configuration not stated)	.	.	.	-	.	-
Cc1ccccc1OCCNc1ccc(C(F)(F)F)cc1[N+](=O)[O-]	-	-	-	-	-	-
CCS(=O)(=O)N1CCC2(CC1)OC(=O)C(C)=C2C(=O)NCc1ccccc1C	-	.	.	-	.	.
Cc1ccc(C(=O)Cn2c(C(=O)/C=C/c3ccccc3)nc3ccccc32)cc1	-	?	?	?	23µM	-
Nc1cccnc1S(=O)(=O)c1cccc(C(F)(F)F)c1	-	2.91µM	-	-	-	-
O=C(NCc1ccco1)c1ccc(-c2ccc3nccn3c2)cc1	.	.	-100.6	-	.	.
CCOC(=O)N1CCC(N2C(=O)c3ccccc3C2Nc2cc(OC)c(OC)c(OC)c2)CC1 (configuration not stated)	-	-	-	-	-	-
